Screening results from PubChem.
The full list was thinned out, with hits kept by preference.
miR-122 inh: raises miR-122 sensor activity in Huh7 cells; AID 623901; 340,000 compounds, 0.14% hits; activation, % at 12.5 µM; Huh7 psiCHECK-miR122 Renilla luciferase sensor, 48 h;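 active means mean activation of 30% or more, with every replicate also reaching 30%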;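 further: higher luciferase signal means stronger suppression of miR-122 activity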
Of the large screens only hits and unclear results are named; the others gave an inactive call.

COc1cccc(-c2ccc3c(c2)[C@H]2[C@H](CCN2S(=O)(=O)c2ccccc2C)[C@@H](CO)N3)c1	none
COc1ccc(C#Cc2cnc3c(c2)C(=O)N([C@@H](C)CO)C[C@@H](C)[C@H](CN(C)CC2CCOCC2)O3)cc1	none
COC(=O)c1nn(-c2ccccc2)c(Sc2ccc(Cl)cc2)c1/C=N/O	miR-122 inh 35.6
O=C(Nc1ccccc1F)N1[C@H](CO)[C@@H]2c3ccccc3NC[C@@H]21	miR-122 inh 41.7
C[C@@H]1CN([C@@H](C)CO)C(=O)c2cc(Br)cnc2O[C@@H]1CN(C)C(=O)c1cccnc1	none
C[C@@H]1CN([C@H](C)CO)S(=O)(=O)c2ccc(C#Cc3ccccc3F)cc2O[C@H]1CN(C)C(=O)Cc1ccccc1	none
CO[C@@H]1CN(C)C(=O)c2cc(NC(=O)Cc3ccccc3)ccc2OC[C@H](C)N(C)C[C@@H]1C	none
CCCN(C)C[C@@H]1Oc2cc(C#Cc3ccccc3F)ccc2S(=O)(=O)N([C@H](C)CO)C[C@@H]1C	none
C[C@H](O)C#Cc1ccc2c(c1)O[C@H](CN(C)Cc1cccnc1)[C@@H](C)CN([C@@H](C)CO)S2(=O)=O	none
CCCC(=O)Nc1ccc2c(c1)C(=O)N(C)C[C@H](OC)[C@@H](C)CN[C@@H](C)CO2	none
CCCC#Cc1cnc2c(c1)C(=O)N([C@H](C)CO)C[C@@H](C)[C@@H](CN(C)C(=O)Cc1ccccc1)O2	none
C[C@@H]1CN([C@H](C)CO)S(=O)(=O)c2ccc(-c3ccccc3)cc2O[C@H]1CN(C)Cc1cccnc1	none
C[C@@H]1CN([C@@H](C)CO)S(=O)(=O)c2ccc(C#Cc3ccccc3)cc2O[C@@H]1CN(C)S(=O)(=O)c1ccccc1F	none
C[C@H]1CN([C@@H](C)CO)S(=O)(=O)c2ccc(C#Cc3ccccc3F)cc2O[C@@H]1CN(C)C(=O)Cc1ccccc1	none
CCOC(=O)c1ccc(-n2ccnc2)c(NC(=O)c2cccc(Br)c2)c1	none
C/C=C/c1ccc2c(c1)O[C@H](CN(C)C(=O)Nc1ccc(OC)cc1)[C@H](C)CN([C@H](C)CO)S2(=O)=O	none
COc1cccc(-c2cnc3c(c2)C(=O)N([C@@H](C)CO)C[C@H](C)[C@@H](CN(C)CC2CCOCC2)O3)c1	none
CN1C(=O)c2cc(NC(=O)c3ccc(C(F)(F)F)cc3)ccc2OC[C@H]2O[C@H](CC(=O)NC3Cc4ccccc4C3)CC[C@@H]21	miR-122 inh 63.3
CC(=O)N(C)C[C@H]1Oc2cc(C#CC3(O)CCCC3)ccc2S(=O)(=O)N([C@@H](C)CO)C[C@H]1C	none
O=C(/C=C/Nc1cccc([N+](=O)[O-])c1)c1cccs1	none
CCOc1ccc(NS(=O)(=O)c2cc(NC(=O)C3CC3)ccc2C)cc1Br	none
Cc1ccc(-c2cnc3c(c2)C(=O)N([C@@H](C)CO)C[C@H](C)[C@@H](CN(C)C(=O)Cc2cccnc2)O3)cc1	none
COc1cccc(C#Cc2ccc3c(c2)O[C@@H](CN(C)C(=O)CN2CCOCC2)[C@H](C)CN([C@H](C)CO)S3(=O)=O)c1	none
CCCNC(=O)N1C[C@@H](C)[C@@H](OC)CN(C)C(=O)c2cc(NS(=O)(=O)CC)ccc2OC[C@H]1C	none
CC(C)C#Cc1cnc2c(c1)C(=O)N([C@H](C)CO)C[C@@H](C)[C@H](CN(C)C(=O)CC1CC1)O2	none
Cc1ccc(-c2cnc3c(c2)C(=O)N([C@H](C)CO)C[C@H](C)[C@@H](CN(C)C(=O)c2ccncc2)O3)cc1	none
C/C=C/c1ccc2c(c1)O[C@H](CN(C)C(=O)Nc1ccc(OC)cc1)[C@H](C)CN([C@@H](C)CO)S2(=O)=O	none
CC(C)C#Cc1ccc2c(c1)O[C@@H](CN(C)C(=O)CC1CC1)[C@H](C)CN([C@@H](C)CO)S2(=O)=O	none
COc1cccc(C#Cc2ccc3c(c2)O[C@H](CN(C)C(=O)CN2CCOCC2)[C@H](C)CN([C@H](C)CO)S3(=O)=O)c1	none
CCC(=O)Nc1ccc2c(c1)OC[C@H](C)NC[C@H](C)[C@H](OC)CN(C)C2=O	none
C[C@@H]1CN([C@@H](C)CO)C(=O)c2cc(C#CC3(O)CCCC3)cnc2O[C@H]1CN(C)Cc1ccncc1	none
C[C@@H]1CN([C@H](C)CO)S(=O)(=O)c2ccc(/C=C/c3ccccc3)cc2O[C@H]1CN(C)C(=O)Nc1cccc(F)c1	none
COc1ccc(C#Cc2ccc([C@@H]3[C@@H](CO)N4CCCCN(C(=O)Nc5ccccc5)C[C@H]34)cc2)cc1	miR-122 inh 33.9
CO[C@H]1CN(C)C(=O)c2ccc(NC(=O)Nc3ccc(Cl)cc3)cc2OC[C@@H](C)N(C)C[C@@H]1C	none
COc1ccc(NS(=O)(=O)c2ccc(N3CCOCC3)c(NC(=O)c3cccc(F)c3)c2)cc1	none
CN1C(=O)c2cc(NC(=O)c3ccc(C(F)(F)F)cc3)ccc2OC[C@@H]2O[C@H](CC(=O)NC3Cc4ccccc4C3)CC[C@H]21	miR-122 inh 36.7
C[C@@H]1CN([C@@H](C)CO)C(=O)c2cc(-c3cccnc3)cnc2O[C@@H]1CN(C)Cc1ccc(Oc2ccccc2)cc1	none
COc1cc2c(cc1OC)C(c1ccc(-c3ccc(Cl)c(Cl)c3)o1)=NCC2	miR-122 inh 44.2
CCS(=O)(=O)Nc1ccc2c(c1)C(=O)N(C)C[C@@H](OC)[C@H](C)CN(CC1CCCC1)[C@H](C)CO2	miR-122 inh 38.0
C[C@@H]1CN([C@H](C)CO)C(=O)c2cc(-c3cncnc3)cnc2O[C@@H]1CN(C)Cc1ccc(F)cc1	none
CNC[C@@H]1Oc2cc(C#CC3CCCCC3)ccc2S(=O)(=O)N([C@@H](C)CO)C[C@@H]1C	miR-122 inh 51.3
O=C(Nc1nc2ccc(S(=O)(=O)N3CCCC3)cc2s1)C1CCCCC1	none
C[C@H]1CN([C@@H](C)CO)C(=O)c2cc(-c3cncnc3)cnc2O[C@H]1CN(C)Cc1ccccc1	none
C[C@H]1CN([C@@H](C)CO)C(=O)c2cc(C#CCN(C)C)cnc2O[C@@H]1CN(C)C(=O)Cc1ccncc1	none
CCC(=O)N(C)C[C@@H]1Oc2ncc(C#C[C@H](C)O)cc2C(=O)N([C@@H](C)CO)C[C@H]1C	none
O=C(c1ccc(F)cc1)N1C[C@H]2[C@@H](c3ccccc31)[C@@H](CO)N2C(=O)c1ccc(F)cc1	none
C[C@@H]1CN([C@H](C)CO)C(=O)c2cc(C3=CCCCC3)cnc2O[C@H]1CN(C)Cc1ccccc1C(=O)O	none
CNC[C@H]1Oc2cc(C#CC(C)C)ccc2S(=O)(=O)N([C@@H](C)CO)C[C@@H]1C	none
CO[C@H]1CN(C)C(=O)c2ccc(NC(=O)NC(C)C)cc2OC[C@@H](C)NC[C@H]1C	none
CN1C(=O)c2cc(NC(=O)c3cccc(F)c3)ccc2OC[C@@H]2O[C@@H](CC(=O)O)CC[C@@H]21	miR-122 inh 86.7
C[C@@H]1CN([C@@H](C)CO)S(=O)(=O)c2ccc(-c3cccc(C#N)c3)cc2O[C@H]1CN(C)C(=O)Nc1ccccc1F	none
O=C(Cc1cccs1)Nc1ccc(S(=O)(=O)N2CCCCC2)cc1	none
C[C@@H]1CN([C@H](C)CO)C(=O)c2cc(-c3ccc(F)cc3)cnc2O[C@H]1CN(C)Cc1ccc(C(=O)O)cc1	none
CC(C)CC#Cc1cnc2c(c1)C(=O)N([C@H](C)CO)C[C@@H](C)[C@H](CN(C)Cc1ccc(F)cc1)O2	none
CCC(=O)N1[C@H](CO)[C@H](c2ccccc2)[C@@H]1CN(CC)C(=O)c1ccccc1	miR-122 inh 36.4
CCC(=O)N(C)C[C@@H]1Oc2ncc(C#Cc3cccnc3)cc2C(=O)N([C@H](C)CO)C[C@@H]1C	none
C[C@@H]1CN([C@H](C)CO)C(=O)c2cc(-c3ccc(F)cc3)cnc2O[C@@H]1CN(C)CC1CCOCC1	none
